# Results taken from PubChem BioAssay AID2315 (National Center for Advancing Translational Sciences (NCATS), 2010).
# Screen size: about 290,000 compounds; about 27,000 (9.3%) were called active. The full list was thinned out, with actives kept by preference. Unmarked numbers belong to inactive results. Rule as the data show it: active = inhibition mostly above about 28% (no sharp cut-off); inactive = mostly below about 43%. Where a SMILES comes first, the peptide text is derived from it. [ ]: non-standard residue; d: D form. The star is where a group is joined. PhAc = O=C(Cc1ccccc1)*
# Assay: A qHTS for Small Molecule Inhibitors of Shiga Toxin; also: 0% is about no effect
# Conditions: Vero cells, Shiga toxin protein synthesis inhibition reporter; at 38.7 µM, hits give high values
row,Structure (SMILES),inhibition
1,O=C(CSc1ccc(-c2ccccc2)nn1)NCC1CCCO1 (stereo unspecified),20.8%
2,COc1ccccc1N1CCN(C(=O)c2c(-c3c(Cl)cccc3Cl)noc2C)CC1,-7.02%
3,Cn1cccc1C(=O)Nc1nccs1,39.3% (active)
4,CC(=O)Oc1ccc2c(=O)oc(-c3ccc([N+](=O)[O-])cc3)nc2c1,-6.54%
5,CC(C)c1ccc(Cc2nnc(NCCCO)[nH]c2=O)cc1,-6.37%
6,COc1ccc(OC)c(NC(=S)N2CCc3ccccc3C2)c1,46.8% (active)
7,Cc1cccc(OCCC(=O)Nc2ccccc2C(N)=O)c1,5.43%
8,CCOc1ccccc1NC(=O)NC1CCCCCCC1,-4.06%
9,CN1C(=O)/C(=C/C=C2\SCCN2C)OC1=S,70.4% (active)
10,Cc1nc2ccc(S(=O)(=O)N(C)CC(=O)NC(C)c3ccccc3)cc2s1 (stereo unspecified),-9.9%
11,COc1cc(NC(=O)c2ccc3c(c2)OCO3)ccc1NC(=O)c1cccs1,55.9% (active)
12,O=Cc1c(NCCc2cccc(F)c2)c2ccccc2[nH]c1=O,-25%
13,CN(C)c1ccc(C2N(C)C(=O)c3ccccc3N2C)cc1 (stereo unspecified),-12.6%
14,Cc1ccc(-n2cc(CN(C)Cc3nccn3C)c(-c3cccc(C)c3)n2)cc1,-6.37%
15,CC(C)(C)NC(=O)C(c1ccc(Cl)cc1)N(CCO)C(=O)c1snc(C(N)=O)c1N (stereo unspecified),-5.05%
16,CC(=O)Nc1cc2ccc(OC(C)=O)cc2oc1=O,-11.8%
17,O=C(c1cc(-c2ccncc2)nc2ccccc12)N1CCC2(CC1)OCCO2,11.7%
18,CCOc1ccc(NC(=O)c2ccc(NC(=O)C3CCCO3)cc2)cc1 (stereo unspecified),0.828%
19,O=C(c1ccc(S(=O)(=O)c2ccccc2)cc1)N1CCCCCC1,1.55%
20,CC1=C(C(=O)OC2CCCCC2)C(c2ccccc2F)NC(=O)N1 (stereo unspecified),4.41%
21,Cc1ccc(C)c(N2CCN(C(=O)CCCn3c(=O)c4cccn4c4cccnc43)CC2)c1,-8.84%
22,OCCN1CCN(C(=S)c2ccc(-c3ccccc3)cc2)CC1,0.879%
23,O=C(COC(=O)c1cccs1)Nc1ccccc1Cl,36.9% (active)
24,C=CCNC(=S)N/N=C/c1ccc(C)s1,39.3% (active)

row,Structure (SMILES),inhibition
1,CC(C)c1ccc(/C=C2\NC(=O)NC2=O)cc1,38.8%
2,Cc1ccc(NC(=O)NCC(c2cccnc2)N2CCOCC2)cc1 (stereo unspecified),-5.81%
3,COC(=O)c1ccc(C(=O)NC2CC(C)(C)Cc3c2cnn3-c2ccc(F)cc2)nc1 (stereo unspecified),19.8%
4,Cc1csc(=Nc2ccccc2)n1CCO,-5.67%
5,OC(CNC1CCCC1)COc1ccc(F)cc1 (stereo unspecified),-14%
6,CC1C(=O)Nc2ccc(S(=O)(=O)N3CCN(c4ccccc4F)CC3)cc2NC1=O (stereo unspecified),-0.75%
7,Cc1cc(C)nc(NC(=O)Nc2ccccc2C(F)(F)F)n1,59.8% (active)
8,c1ccc(-c2ccc(OCCN3CCOCC3)cc2)cc1,86.3% (active)
9,CCOC(=O)c1sc2nc(SC)nc(-c3ccccc3)c2c1N,-14%
10,COc1ccc(Oc2coc3cc(OC(=O)c4cncc(Br)c4)ccc3c2=O)cc1,31.4%
11,O=C(NC(=O)c1ccccc1)NC(=O)c1ccccc1,-0.343%
12,O=C(CSc1nnc(-c2ccco2)n1Cc1ccccc1)NC(=O)NCc1ccco1,10.4%
13,CCOc1ccc(N2C(=O)CC(N(CCc3ccc(OC)c(OC)c3)C(=S)Nc3ccccc3)C2=O)cc1 (stereo unspecified),9.09%
14,Cc1ccc(CNC(=O)CCC(=O)N2CC(C)Sc3ccccc32)cc1 (stereo unspecified),10.9%
15,CCC(=O)Nc1ccc2nn(-c3ccc(F)cc3)nc2c1,74.1% (active)
16,N=c1oc2ccccc2cc1C(=O)NCc1ccccc1,52.2% (active)
17,O=C(O)c1ccc2c(c1)C(=O)N(c1ccc(/C=C/C(=O)c3ccccc3)cc1)C2=O,70.9% (active)
18,Cc1cnc(NC(=O)C2CCCC2)s1,28.6%
19,CC(=O)c1ccc(NC(=O)c2sc3nc4n(c(=O)c3c2C)CCCCC4)cc1,81.1% (active)
20,O=C(COc1ccccc1Cl)N1CCCCCCC1,36.9%
21,Cc1cc(=O)oc2c(C)c(OCC(=O)NCCc3ccc(S(N)(=O)=O)cc3)ccc12,-5.85%
22,COc1ccccc1NC(=O)Nc1nnc(Cc2ccc(F)cc2)s1,22.5%
23,Cn1c(CC(=O)Nc2ccc(F)cc2)nnc1SCC(=O)NC1CCCCC1,-5.18%
24,Cc1ccc(O)c(NC(=O)c2cc(-c3ccco3)on2)c1,81.4% (active)

row,Structure (SMILES),inhibition
1,O=C(CCS(=O)(=O)c1ccc(Br)cc1)NCCc1ccc(Cl)cc1,-14.4%
2,CCC(C)(C)NC(=O)C(c1ccc(OC)cc1)N(C(=O)CCC(=O)Nc1cc(C)on1)c1ccc(OC)cc1OC (stereo unspecified),8.4%
3,CCNc1c(NS(=O)(=O)c2ccc(C3CCCCC3)cc2)c(=O)oc2ccccc12,-11.4%
4,Cc1cc(OC(C)C(=O)Nc2ccc(S(=O)(=O)Nc3onc(C)c3C)cc2)cc(C)c1Cl (stereo unspecified),-8.09%
5,CC(=O)Nc1ccc(/C=N/NC(=O)c2cccs2)cc1,97.3% (active)
6,COc1ccc(CC(=O)NC2CCSc3ccccc32)cc1OC (stereo unspecified),-2.96%
7,COc1ccc(OCC(=O)Nc2nnc(-c3ccco3)s2)cc1,2.24%
8,CC(C)(C)c1ccc(C(=O)N2CCC(C(=O)N3CCCCC3)CC2)cc1,-4.15%
9,O=C1N=C(N2CCCC2)S/C1=C\c1cccc(Br)c1,34.8%
10,Cc1cc(NC(=O)CCC(=O)N(CC(=O)NCC2CCCO2)c2ccccc2)no1 (stereo unspecified),-9.61%
11,COc1ccc(NC(=O)C2C3CCC(O3)C2C(=O)O)cc1OC (stereo unspecified),-5.78%
12,COc1ccc(N2CCN(C3CC(=O)N(c4ccc5c(c4)OCCO5)C3=O)CC2)cc1 (stereo unspecified),-9.64%
13,NS(=O)(=O)c1ccc2nc(NC(=O)CS(=O)(=O)c3ccc(F)cc3)sc2c1,-4.57%
14,CCOc1ccccc1OCCCNCc1ccccc1,8.72%
15,COc1ccc(Cc2nc3ccc(C(=O)N4CCC(N(C)C)C4)cc3o2)cc1 (stereo unspecified),5%
16,CC(C)(C)C(=O)Nc1ccc(-c2cn3cccnc3n2)cc1,32.2%
17,Cc1ccc(CN2CCN(c3ncccn3)CC2)c(C)c1,6.99%
18,O=C(NCCc1c[nH]c2ccccc12)c1cc2ccccc2oc1=O,121% (active)
19,CC(C)c1ccc(NC(=O)[C@@H](NC(=O)N2CC(=O)Nc3ccccc32)C(C)C)cc1,-1.19%
20,N#Cc1nc(Cc2ccccc2)oc1NCCc1ccccc1,64.7% (active)
21,Cc1cc(N/N=C/c2ccccc2F)c2ccccc2n1,26.9%
22,Cc1nn2c(c1-c1ccccc1)N=C(c1ccco1)CC2c1ccccc1 (stereo unspecified),103% (active)
23,O=S(=O)(NC1CCCCC1N1CCN(c2ccccc2F)CC1)c1ccccc1 (stereo unspecified),-13.8%
24,CC(C)c1ccc(Nc2ncccc2C#N)cc1,52.3% (active)

row,Structure (SMILES),inhibition
1,O=C(NCc1cn2ccsc2n1)Nc1ccc(Cl)cc1,-6.11%
2,O=C(Nc1ccccc1N1CCN(C(=O)c2ccccc2)CC1)c1ccc2c(c1)OCO2,-7.26%
3,CCN(CC)c1ccc(C(=O)OCC(=O)c2ccco2)cc1,46.8%
4,Cc1ccc(CC2(O)CCN(CCOc3ccc(O)cc3)CC2)cc1,-5.63%
5,O=C(NC1=NCCS1)c1ccc(Cl)s1,149% (active)
6,COc1cc(C)c(C)cc1S(=O)(=O)N1CCCc2ccccc21,16.5%
7,CC(C)C[C@@H](NC(=O)[C@H]1CCCN1C(=O)Cc1ccccc1)C(N)=O (PhAc-[dP]-[dL]-NH2),6.07%
8,Cc1ccccc1N1CC(C(=O)Nc2ccc3c(c2)OCO3)CC1=O (stereo unspecified),21.6%
9,O=C(Nc1cccc2ncccc12)c1ccc(-c2ccc(Cl)cc2Cl)o1,-17.2%
10,Cc1ccc(C(=O)NCC(=O)OCC(=O)NC2CCCCCCC2)cc1,-5.5%
11,CC(C)Oc1ccc(Oc2ccc(C(F)(F)F)cn2)cc1,1.31%
12,NC(=O)Cn1c(=O)oc2ccccc21,18.3%
13,CN1CCN(CCNC(=O)Nc2ccccc2[N+](=O)[O-])CC1,24.3%
14,Cc1ccc(NC(=O)CN(C)CC(=O)Nc2cccc(F)c2)cc1[N+](=O)[O-],14.5%
15,Cc1c(CCC(=O)N[C@@H](CC(C)C)C(=O)O)c(=O)oc2c(C)c3oc4c(c3cc12)CCCC4,-1.24%
16,CC1CCC(NC(=O)CN(C)S(=O)(=O)c2ccc3c(c2)c(=O)n(C)c(=O)n3C)CC1 (stereo unspecified),-2.58%
17,O=C(CSc1ncn[nH]1)Nc1nc(-c2cccc([N+](=O)[O-])c2)cs1,8.25%
18,CCOC(=O)C1=C(c2ccccc2)NC(=O)NC1c1cc(OC)c(OC)cc1OC (stereo unspecified),-5.08%
19,C=CCOc1ccc(/C=C2/C(=O)ON=C2C)cc1OCC,17.5%
20,Cc1nccn1CC(=O)N/N=C/c1ccc(O)c(O)c1,-15.2%
21,Cc1ccc(F)c(NC(=O)CCc2ccccc2)c1,70.1% (active)
22,Cc1ccccc1C(=O)N1CCC(C(=O)Nc2ccc(S(=O)(=O)N(C)C(C)C)cc2)CC1,24.6%
23,CCc1ccc(Nc2ncc3c(n2)CC(c2ccco2)CC3=O)cc1 (stereo unspecified),72.5% (active)
24,Cc1nc(-c2ccccc2)sc1C(=O)/C=C/N(C)C,127% (active)
